Screens (PubChem)
ABHD5-PLIN5 inh: blocks binding of human ABHD5 to perilipin-5; 0.78% of 360,000 active; Split G. princeps luciferase complementation, luminescence, 4 h; inhibition, % at 4 µM; Q00G26+Q8WTS1; AID 602281;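 active means inhibition above the mean inhibition across every tested compound plus 3 SD, cut at about 22% in these data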;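 further: 0% = DMSO only wells and the 100% control is not disclosed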
TLR9-MyD88 block: inhibitors of human TLR9-MyD88 binding. inhibition, % at 4.98 µM. Q9NR96+Q99836. CHO BLA complementation TLR9-MyD88, CCF4 FRET ratio. 0.21% of 340,000 active;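 active means inhibition above the mean over all tested compounds plus 3 SD, cut at about 21% in these data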;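 further: 0% = DMSO only wells and 100% = clavulanate BLA inhibitor control wells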
TLR4 MyD88 comp: TLR4-MyD88 interaction inhibition in cells | O00206+Q99836 | HeLa CL3-4 TLR4/MyD88 BLA complementation, FRET ratio | inhibition, % at 8.4 µM | 0.18% of 200,000 active | AID 861; in the data active means inhibition above about 25%;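 further: 0% = vehicle and 100% = reference inhibitor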
Beta2AR agonist: agonists of human beta-2 adrenergic receptor inducing internalization | P07550 | Am2.2-beta2AR cells, FAP receptor internalization, flow cytometry | 0.43% of 340,000 active | AID 504454 | response, % (concentration not given with the values);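 active means response above a set limit, near 3 SD of response in nonfluorescent compounds, cut at about 42% in these data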
NOD2-RIPK2 inh: blocks binding of human NOD2 to RIPK2. AID 624267. 0.38% of 360,000 active. CHO BLA complementation NOD2-RIPK2, CCF4 ratio. inhibition, % at 4.98 µM. O43353; in the data active means inhibition above about 21%;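 further: 0% = vehicle only and 100% = reference blocker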
NTR1 ag: activates human neurotensin receptor 1 | P30989 | NTR1-U2OS beta-arrestin-GFP spot imaging, agonist mode | activation, % at 20 µM | 0.17% of 330,000 active | AID 493036;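 active means activation at or above 40% of the spot to cytoplasm intensity ratio, with at least 20 cells analyzed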;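 further: 0% = DMSO without peptide and 100% = 100 nM NTR1 peptide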
ABHD5 PLIN5 conf: confirmation of human ABHD5-PLIN5 interaction inhibitors | biochemical ABHD5-PLIN5 interaction, luminescence | shares compounds with ABHD5-PLIN5 inh | 67% of 2,200 active | AID 651612 | inhibition, % at 4 µM; in the data active means inhibition above about 23%;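 further: 0% = DMSO vehicle wells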
HNF4 split-luc: HNF4 split-luciferase signal hit, counter-screen | inhibition, % at 4 µM | HNF4 dimerization, luminescence, biochemical | shares compounds with ABHD5-PLIN5 inh | 77% of 2,200 active;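 active means mean inhibition across replicate wells exceeding the computed hit threshold, cut at about 13% in these data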;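 further: light from luciferase halves that rejoin when HNF4 fusion proteins dimerize; 0% = DMSO only wells and the 100% control is not given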
An asterisk follows results filed as active; nt = no result shown. Most compounds without a hit are left out; they make up all but 1.5% or so of the library.

SMILES | ABHD5-PLIN5 inh | TLR9-MyD88 block | TLR4 MyD88 comp | Beta2AR agonist | NOD2-RIPK2 inh | NTR1 ag | ABHD5 PLIN5 conf | HNF4 split-luc
O=C(Cc1ccccc1)Nc1cccc(N2C(=O)C=CC2=O)c1 | 29* | 13 | 10 | 18 | 11 | nt | 47* | 107*
Cc1ccc(/C=C2/NC(=O)N(Cc3ccccc3F)C2=O)o1 | 40* | 6 | 9 | 9 | 9 | 0 | 17 | 81*
Cc1ccc(Cc2c(-c3ccccc3)nc3c(C)cc(Br)cn23)cc1 | -7 | nt | nt | nt | -8 | nt | nt | nt
CC(C)C(=O)NC(c1ccc(Cl)cc1Cl)c1ccc2cccnc2c1O (centres undefined) | 29* | 1 | nt | 28 | 4 | -1 | 15 | 5
COc1cccc(CN2CCC2(C)C(=O)Nc2cnc3ccccc3c2)c1F (centres undefined) | 3 | nt | nt | nt | -2 | nt | nt | nt
COc1ccc(C2CC(c3ccccc3)=NN2c2ccc(S(N)(=O)=O)cc2)cc1OC (centres undefined) | 4 | -9 | -17 | -1 | -14 | 0 | nt | nt
Cn1cc(CN2CCC(C(=O)NC(c3ccc(F)cc3)c3ccc4ccccc4n3)CC2)c2ccccc21 (centres undefined) | 24* | nt | nt | nt | 2 | nt | 12 | 11
COc1cc(/C=C(\C#N)c2nc3ccc(C)cc3[nH]2)c([N+](=O)[O-])cc1OC | 6 | 5 | -2 | 15 | 7 | 8 | nt | nt
CCOC(=O)c1c(C)n(C)c2ccc(OCC(O)CN3CCCCCC3)cc12 (centres undefined) | -3 | 5 | -10 | 3 | 5 | 2 | nt | nt
Cc1ccc([C@H]2N[C@]3(CCCN(Cc4ccco4)C3=O)[C@H]3C(=O)N(C)C(=O)[C@@H]23)cc1 | 0 | -3 | nt | nt | 12 | nt | nt | nt
Cc1ccc(S(=O)(=O)N2CCCC2)cc1[N+](=O)[O-] | -12 | -2 | -4 | 1 | -7 | 6 | nt | nt
Cc1ccc(NS(=O)(=O)c2ccc(N3CCN(c4ccc(O)cc4)CC3)c([N+](=O)[O-])c2)c(C)c1 | 35* | -1 | -14 | 30 | -12 | 6 | 12 | 10
Cc1nc2nc(C)n(CCN3CCOCC3)c(=O)c2c(-c2cccc([N+](=O)[O-])c2)c1C(=O)CCCCCCCCCCN1CCC(c2ccccc2)(c2ccccc2)CC1 | 42* | -3 | nt | 33 | 13 | nt | 13 | -2
COc1ccc(NC(=O)c2cc3ccccc3cc2O)cc1 | 48* | 2 | nt | 18 | 1 | 18 | 53* | 22*
COc1cc(C2Oc3ccccc3C=C2[N+](=O)[O-])cc(OC)c1OC (centres undefined) | 40* | nt | nt | 31 | 2 | nt | 95* | 94*
CC1=CC(C)(C)Nc2ccc(OC(=O)c3ccco3)cc21 | 67* | 3 | 21 | 12 | 12 | -1 | 91* | 91*
COc1cc2oc(=O)cc(CN3CCOCC3)c2cc1Cl | -2 | nt | nt | nt | -8 | nt | nt | nt
O=C(O)CCc1ccc(-c2ccccc2)o1 | 38* | 2 | -4 | 4 | 3 | -3 | 24* | 48*
C[C@H](CO)N1C[C@H](C)[C@@H](CN(C)C(=O)Nc2cc(F)ccc2F)Oc2ncc(-c3cccc(F)c3)cc2C1=O | 4 | -1 | nt | nt | -14 | nt | nt | nt
CC(=O)C1=C(S(=O)(=O)c2ccc(C)cc2)CS(=O)(=O)C1 | 29* | -8 | -13 | 9 | -4 | -1 | 99* | 110*
O=[N+]([O-])/C=C/c1cc2ccccc2[nH]1 | 41* | 4 | nt | 19 | -2 | 2 | 71* | 58*
CC(=O)C1=C(C)NC(SCC(N)=O)=C(C#N)C1c1ccco1 (centres undefined) | 3 | 3 | 4 | -6 | -9 | 0 | nt | nt
O=C(Nc1ccc2c(c1)OCO2)C1Cc2c(-c3ccc4c(c3)OCO4)ccnc2O1 (centres undefined) | 6 | nt | nt | nt | 10 | nt | nt | nt
